High-throughput results from PubChem BioAssay.
ROS inducer: cancer cell ROS induction. 46,000 compounds, 2% hits. U2OS ROS induction, H2DCF-DA fluorescence. ROS induction (% of piperlongumine), % at 10 µM; in the data active = ROS induction above about 79%, passing the limit was not always enough;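 also: 0% = DMSO vehicle median and 100% = reference compound median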
Active calls of the source: *. This excerpt belongs to a sample that is enriched for hits.

SMILES | ROS inducer
Cc1ccc(C(=O)CC(Sc2ccccc2N)c2ccsc2)cc1 (centres undefined) | 23
C=CC1(C)C[C@H](OC(=O)C(C)CO)[C@H]2C(=C)C(=O)O[C@@H]2C1C(=C)CO (some centres undefined) | 134*
C[C@H](CO)N1C[C@H](C)[C@@H](CN(C)C(=O)Nc2ccc3c(c2)OCO3)Oc2ccc(NC(=O)Nc3cccc4ccccc34)cc2C1=O | -9
CC(C)(C)c1ccc(C(=O)N2CCN(c3ccc([N+](=O)[O-])c(NCc4cccnc4)c3)CC2)cc1 | 106*
Cc1cc2nc(SCc3ccccc3C#N)[nH]c2cc1C | 127*
Cc1ccc(-n2ncc3c2ncn2nc(Cc4ccccc4)nc32)cc1 | 7
C=CC[C@]12N=C(c3ccc(OCCCO)cc3)O[C@H]1c1ccccc1CN(CCS(=O)(=O)c1ccccc1)C2=O | 13
COc1ccc(OCC(=O)Nc2cccc(-c3cnc4ccccc4n3)c2)cc1 | 11
O=C(N/N=C/c1ccc(F)cc1)c1ccccn1 | -4
Cn1c(SCc2nc(-c3ccc(Cl)cc3)no2)nnc1-c1cccs1 | 6
Nn1c(Cc2ccccc2)nc2sc3c(c2c1=O)CCCC3 | 0
C=C1C(=O)O[C@@H]2[C@H]3O[C@]3(C)CCC=C(C)CC[C@@H]12 | 101*
Cc1cc(C)c(C)c(S(=O)(=O)NCc2ccc(C(=O)Nc3ccncc3)cc2)c1C | 19
O=c1cc(O)c2sc3nc(-c4cccs4)cc(C(F)(F)F)c3c2[nH]1 | 48
Cc1ccc(SCC(=O)Nc2cc(C)on2)cc1 | -6
CCSC1=N/C(=C\c2ccc(Br)s2)C(=O)S1 | -1
C[C@@H]1CN([C@@H](C)CO)C(=O)Cc2cc(NC(=O)Nc3ccc4c(c3)OCO4)ccc2O[C@@H]1CN(C)C | 99*
CC(C)c1ccc(S(=O)(=O)N2CCOCC2)cc1 | -1
C[C@@H]1C[C@@H]2O[C@H]2/C=C/C=C\C(=O)Cc2c(Cl)c(O)cc(O)c2C(=O)O1 | 140*
C[C@@H]1CN([C@@H](C)CO)C(=O)c2cc(NC(=O)Cc3cn(C)c4ccccc34)ccc2O[C@@H]1CN(C)Cc1ccccc1 | 13
Cc1cc(-c2c(C(=O)Sc3ccccc3)c(C)nn2-c2ccccc2)no1 | 56
CC(=O)Oc1ccc(-c2coc3cc(OC(C)=O)cc(OC(C)=O)c3c2=O)cc1 | 26
Cc1cccc(CN(C)C[C@@H]2Oc3ncc(-c4ccccc4)cc3C(=O)N([C@H](C)CO)C[C@@H]2C)c1 | 34
Cc1noc(C)c1S(=O)(=O)Nc1ccc2c(c1)C(=O)N([C@H](C)CO)C[C@H](C)[C@@H](CN(C)C(=O)Nc1ccc(C(F)(F)F)cc1)OCCCC[C@@H](C)O2 | 17
O=C(Nc1ccc(N2CCOCC2)cc1Cl)C1CCN(C(=O)OCc2ccccc2)CC1 | 7
SMILES | ROS inducer
COc1ccc2cc(S(=O)(=O)NCCCN3CCOCC3)ccc2c1 | -13
C[C@@H]1CCCCO[C@@H](CN(C)C(=O)Nc2cccc3ccccc23)[C@@H](C)CN([C@H](C)CO)C(=O)c2cc(NC(=O)Cc3ccccc3)ccc2O1 | 177*
C=C1C(=O)O[C@@H]2C3O[C@]3(C)CC/C=C(/C)CC[C@@H]12 (some centres undefined) | 92*
COc1ccc(NC(=O)N(C)C[C@@H]2Oc3ncc(C#CCN(C)C)cc3C(=O)N([C@H](C)CO)C[C@@H]2C)cc1 | -6
COC(=O)c1ccccc1NC(=O)COc1ccc(I)cc1 | 9
C[C@@H]1CCCCO[C@@H](CN(C)S(C)(=O)=O)[C@@H](C)CN([C@H](C)CO)C(=O)c2cc(NC(=O)Nc3ccccc3)ccc2O1 | 5
C[C@H](CO)N1C[C@H](C)[C@H](CN(C)C(=O)Nc2cccc3ccccc23)Oc2ncc(-c3cccc(F)c3)cc2C1=O | 60
COc1ccc(-c2cnc3c(c2)C(=O)N([C@H](C)CO)C[C@H](C)[C@H](CN(C)C)O3)cc1 | 7
CCC1(c2cccc(OC(=O)C3CCCCC3)c2)CCCCN(C)C1=O (centres undefined) | 5
C[C@@H]1CN([C@@H](C)CO)C(=O)c2cc(NC(=O)CCN3CCOCC3)ccc2O[C@@H]1CN(C)C(=O)Nc1cccc2ccccc12 | 7
O=C(c1ccccc1)N1Cc2ccccc2[C@H]2OC(c3ccc(OCCCO)cc3)=N[C@@]2(Cc2ccccc2)C1=O | 36
C[C@@H]1CN([C@@H](C)CO)C(=O)Cc2cc(NS(=O)(=O)c3ccc(Cl)cc3)ccc2O[C@@H]1CN(C)Cc1ccc(C(F)(F)F)cc1 | 23
COc1ccc(NC(=O)Nc2ccc3c(c2)C(=O)N([C@H](C)CO)C[C@H](C)[C@@H](CN(C)C(=O)Nc2ccc4c(c2)OCO4)OCCCC[C@@H](C)O3)cc1 | 20
C[C@@H]1CN([C@@H](C)CO)C(=O)c2cccc(NS(=O)(=O)c3cn(C)cn3)c2O[C@@H]1CN(C)Cc1ccc2c(c1)OCO2 | -8
C[C@H](CO)N1C[C@H](C)[C@@H](CN(C)S(=O)(=O)c2cccs2)Oc2c(cccc2N(C)C)C1=O | 2
C[C@@H]1CN([C@@H](C)CO)C(=O)Cc2cc(NC(=O)CCN3CCOCC3)ccc2O[C@@H]1CN(C)Cc1ccc(C(=O)Nc2ccccc2N)cc1 | 19
N=C(N)SCCc1ccc(OCc2ccc([N+](=O)[O-])cc2)cc1 | -18
CCOC(=O)c1cc(C#N)c(Sc2n[nH]c(C(C)(C)C)n2)nc1C(F)(F)F | 11
CC(=O)OC/C(=C\COc1cc(=O)oc2cccc(C)c12)CCC=C(C)C | 110*
CC(C)c1c(C#N)c(N)nc(SCC(N)=O)c1C#N | 13
COc1ccc(-c2nc(N)ncc2-c2cscn2)c(O)c1 | -4
Cc1ccc(S(=O)(=O)Nc2ccc3c(c2)CC(=O)N([C@H](C)CO)C[C@@H](C)[C@@H](CN(C)Cc2ccc(C(F)(F)F)cc2)O3)cc1 | 4
Cc1noc(C)c1NC(=O)Nc1cccc2c1O[C@H](CN(C)Cc1ccc(C(F)(F)F)cc1)[C@@H](C)CN([C@H](C)CO)C2=O | 18
Cc1cccc(-n2c(N)cc(=O)nc2SCC(=O)Nc2ccc3ccccc3c2)c1 | 33
C=C(C)C(=O)O[C@H]1C[C@@]2(C)OC(=CC2=O)/C(COC(C)=O)=C\[C@H]2OC(=O)C(=C)C12 (some centres undefined) | 47
SMILES | ROS inducer
CS(=O)(=O)N(CC(=O)NC1CC1)c1ccc(Cl)c(Cl)c1 | -2
C[C@@H]1CN([C@@H](C)CO)C(=O)c2cccc(NC(=O)Nc3ccc4c(c3)OCO4)c2O[C@H]1CN(C)Cc1ccc(C(F)(F)F)cc1 | 88*
CC(=O)N1CCN(c2ccc([N+](=O)[O-])c(NCc3cccnc3)c2)CC1 | 40
C[C@@H]1CCCCO[C@H](CN(C)S(=O)(=O)c2cn(C)cn2)[C@@H](C)CN([C@H](C)CO)C(=O)c2cc(N(C)C)ccc2O1 | -4
COc1cccc(NC(=O)N(C)C[C@@H]2OCc3cn(nn3)CCCC(=O)N([C@H](C)CO)C[C@H]2C)c1 | 108*
COc1ccc(-n2c(SCC(=O)c3ccccc3)nnc2-c2ccncc2)cc1 | 16
Cn1c(SCC(=O)Nc2ccc(F)cc2)nnc1-c1ccc([N+](=O)[O-])cc1 | 55
COc1ccc(-c2ccc(=O)n(CC(=O)N(C)c3ccccc3)n2)cc1 | -8
